HGIII-sPLA2 inh: Blocks human group III sPLA2 activity | Q9NZ20 | 370,000 tested, 0.56% active | inhibition, % at 12.2 µM | QFRET BODIPY PC-A2 liposome hydrolysis, fluorescence | AID 743126;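 active = inhibition above mean plus 3 SD of compounds lying within the high and low control bounds, cut at about 19% in these data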
proKLK7 act: proKLK7 (human) activation, primary screen; purified proKLK7, EDANS-DABCYL substrate fluorescence; 100% is mature enzyme control, 0% vehicle; activation, % at 7 µM; 370,000 tested, 0.9% active;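 active = activation above the mean of all tested compounds plus 3 SD, computed per campaign excluding outliers beyond control limits, cut at about 13% in these data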
ADAM17 inh: inhibits human ADAM17; P78536; AID 720648; inhibition, % at 6.95 µM; recombinant ADAM17, EDANS/DABCYL FRET peptide cleavage; 370,000 tested, 0.83% active;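 active = inhibition above the mean of compounds lying between control limits plus 3 SD, set per campaign, cut at about 8.5% in these data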
PLC-beta3 inh: inhibitors of human phospholipase C beta3; Purified PLC-beta3, fluorogenic substrate, fluorescence; inhibition, % at 12.2 µM; 370,000 tested, 0.18% active; AID 720704; in the data active = inhibition above about 11%
PLC-gamma1 inh: blocks human PLC-gamma1 enzyme activity; purified PLC-gamma1, fluorogenic substrate, fluorescence; inhibition, % at 12.2 µM; 370,000 tested, 0.84% active; AID 720700; in the data active = inhibition above about 9.5%
ADAM10 inh: inhibits human ADAM10 | O14672 | recombinant ADAM10, EDANS/DABCYL FRET peptide cleavage, 3 h | inhibition, % at 7 µM | 370,000 tested, 0.62% active | AID 720582;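 active = inhibition above a per-campaign cutoff equal to the mean of compounds falling between control-based bounds plus 3 SD, cut at about 20% in these data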
Target sequence (O14672 214-748 limits assumed): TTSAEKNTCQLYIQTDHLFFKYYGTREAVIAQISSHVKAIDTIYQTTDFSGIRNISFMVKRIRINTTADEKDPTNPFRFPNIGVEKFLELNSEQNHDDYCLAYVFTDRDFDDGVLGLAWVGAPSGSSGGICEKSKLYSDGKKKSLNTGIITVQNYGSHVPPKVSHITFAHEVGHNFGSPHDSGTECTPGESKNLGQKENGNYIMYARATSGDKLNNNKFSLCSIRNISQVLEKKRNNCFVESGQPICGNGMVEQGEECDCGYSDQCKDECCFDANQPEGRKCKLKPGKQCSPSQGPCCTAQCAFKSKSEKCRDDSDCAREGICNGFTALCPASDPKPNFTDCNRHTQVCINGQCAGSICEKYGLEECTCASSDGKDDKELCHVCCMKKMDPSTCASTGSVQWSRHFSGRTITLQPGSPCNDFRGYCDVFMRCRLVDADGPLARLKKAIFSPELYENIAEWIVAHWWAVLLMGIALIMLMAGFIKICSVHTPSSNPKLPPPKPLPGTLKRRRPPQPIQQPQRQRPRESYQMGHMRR
proKLK7 act conf: proKLK7 activation, confirmation. shares compounds with proKLK7 act. purified proKLK7, EDANS-DABCYL substrate fluorescence; scaled: vehicle 0, mature enzyme 100. activation, % at 7 µM. 3,200 tested, 68% active. AID 686949;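 active = activation, as change over the incubation, above the mean of all tested compounds plus 3 SD, cut at about 13% in these data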
EDANS interfere: optically interferes with EDANS-DABCYL signal, flagging KLK7 hits. shares compounds with proKLK7 act. EDANS-DABCYL substrate fluorescence interference, no enzyme, 4 h; solvent 0%, active enzyme control 100%. activation, % at 7 µM. 3,200 tested, 80% active. AID 686952;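 active = activation above the all-compound mean plus 3 SD, ignoring values outside control-based bounds, cut at about 4.8% in these data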;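 also: value is the 4 h activation minus the activation read at time zero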
EDANS interf: optically interferes with EDANS-DABCYL fluorescence, kallikrein-7 activator counter-screen | shares compounds with proKLK7 act | EDANS-DABCYL peptide fluorescence interference, no enzyme | EC50, µM | 250 tested, 20% active;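 active = compounds that raise the fluorescence signal in this interference counterscreen, with EC50 at or below 10 µM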;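 also: intact quenched peptide substrate alone read at 355 nm excitation and 520 nm emission; signal is fluorescence gain from T0 to T4 after four hours at room temperature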
Hits are given with their value; – = inactive; · = no result shown. Sampled rows, rich in hits. Any-hit rate of the full collection: about 3.4%.

SMILES	HGIII-sPLA2 inh	proKLK7 act	ADAM17 inh	PLC-beta3 inh	PLC-gamma1 inh	ADAM10 inh	proKLK7 act conf	EDANS interfere	others
CCN1CCCC1CNC(=O)CN(C)S(=O)(=O)c1ccc(Cl)cc1 (stereo not drawn)	–	–	–	–	–	–	·	·
COc1ccc(-c2ccc3nnc(SCC(=O)NCC4CCCO4)n3n2)cc1 (stereo not drawn)	–	22.0	–	–	–	–	31.2	17.8	EDANS interf=–
CCc1cc(=O)oc2cc(OC(=O)CN3C(=O)NC4(CCCC4)C3=O)ccc12	–	97.0	–	–	–	–	59.8	67.7
CC(O)(c1ccc(F)c(F)c1)c1nc(-c2ccccc2)cs1 (stereo not drawn)	–	–	–	–	–	–	·	·
CCN(CC)c1ccc(Nc2cc3n(c(=O)n2)CCc2cc(OC)c(OC)cc2-3)cc1	–	21.4	–	–	–	–	71.8	74.5
Cc1cnc(-c2nnc(N(C)C(=O)C3CCOC3)s2)cn1 (stereo not drawn)	–	31	–	–	–	–	43	46
OC1CNc2c(ccc3ccccc23)C1 (stereo not drawn)	–	14.3	–	–	–	–	–	–
COc1ccc(NC(=O)CCNS(=O)(=O)c2ccc3c(c2)c(=O)n(C)c(=O)n3C)c(OC)c1	–	–	–	–	–	–	·	·
Cc1c(N=C2N=C(NC(=O)Nc3ccc(Cl)cc3)c3ccccc32)c(=O)n(-c2ccccc2)n1C	–	–	–	–	–	–	·	·
C[C@H]1CN([C@@H](C)CO)C(=O)c2cccc(NC(=O)Nc3ccc(C(F)(F)F)cc3)c2O[C@H]1CN(C)C	–	–	–	–	–	–	·	·
Cn1c(SCC(=O)NC2CCCCC2)nnc1-c1ccccc1O	–	–	–	–	–	–	·	·
Cc1ccc(Cn2c(=S)[nH]c3ccc(N4CCOCC4)cc3c2=O)o1	–	45.1	–	–	–	–	100.6	104.9
CS(=O)(=O)N(CC(=O)N1CCOCC1)c1ccc2c(c1)OCO2	–	17	–	–	–	–	–	–
C=CCNC(=S)NNC(=O)c1cccn(Cc2cccc(Cl)c2)c1=O	–	27	–	–	–	–	42	44
CC(=O)Nc1cc2c(ccc3ccccc32)oc1=O	–	23.2	–	–	–	–	47.8	56.6
CN(Cc1cccs1)C(=O)C1CC(=O)N(Cc2ccccc2)C1 (stereo not drawn)	–	–	–	–	–	–	·	·
Nc1nc2ncccn2c1-c1ccc(F)c(F)c1	–	21.9	–	–	–	–	23.9	18.7	EDANS interf=–
O=C(Oc1cccc2ccccc12)c1ccccc1	–	–	–	–	–	–	·	·
N#Cc1c(N)n(CCNC(=O)c2cccs2)c2nc3ccccc3nc12	–	53.2	–	–	–	–	70.6	82.2
Cc1ccc(-c2c(NC(=O)C3CC3)nc3ncccn23)cc1	–	22.7	–	–	–	–	29.7	34.6
CCOC(=O)c1ccc(Oc2c(C)oc3c(CN4CCN(C)CC4)c(O)ccc3c2=O)cc1	–	119	–	–	–	–	76	70
CCN(CC(=O)Nc1ccc(OC)cc1)CC(=O)Nc1ccc(Br)cc1F	–	–	–	–	–	–	·	·
COc1ccc(-c2nc(CS(=O)CC(=O)N3CCN(C)CC3)c(C)o2)cc1 (stereo not drawn)	–	–	–	–	–	–	·	·
CCOCCCNC(=O)C(c1ccc(Cl)cc1)N(Cc1ccc2c(c1)OCO2)C(=O)CNC(C)=O (stereo not drawn)	–	–	–	–	–	–	·	·
CC(O)(c1ccccc1)c1nc(-c2ccc(F)c(Cl)c2)cs1 (stereo not drawn)	–	–	–	–	–	–	·	·
COc1ccc2[nH]c(=O)cc(C(=O)O)c2c1	–	20	–	–	–	–	39	45
CNc1nc(-c2ccccc2)cc(C)c1S(C)(=O)=O	–	20	–	–	–	–	–	–

Source: PubChem BioAssay (The Scripps Research Institute Molecular Screening Center)
